Assay outcomes deposited in PubChem BioAssay by National Center for Advancing Translational Sciences (NCATS).
Sampled rows, rich in hits. Any-hit rate of the full collection: about 7.3%.
KinaseGlo FLuc: Counterscreen for Luciferase (Kinase-Glo TM) Inhibition; Potency, µM (top dose mostly 38.3 µM), inactives show top-dose activity change, negative = inhibition, most hits filed as inhibitors; Kinase-Glo luciferase, ATP luminescence, 8 min; Luciferin 4-monooxygenase (Photuris pensylvanica), Q27757; 0.28% of 200,000 active; note: % is set by controls: 0 for no effect and ±100 for the full control effect; nearly all actives have a fitted effect of over 60% in size
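Kinase-Glo luciferase light output from ATP and luciferin was measured with 10 uM ATP, within the enzyme's linear range. Buffer: 50 mM imidazole pH 7.2, 50 mM KCl, 7 mM MgCl2, 0.01% Tween 20, 0.05% BSA; luminescence read after 8 min at ambient temperature.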
SMN2 splice up: qHTS Assay for Enhancers of SMN2 Splice Variant Expression; HEK293 SMN2-luciferase splicing reporter, luminescence, 30-36 h; AID 1458, 2008; 2.8% of 210,000 active; Potency, µM (doses to about 46.1 µM), for inactives: at the top dose activity change, positive = activation, most hits filed as activators; note: % of control where 0% means no effect; nearly all actives have a fitted effect of over 55% in size
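qHTS luciferase splicing reporter: luminescence rises when SMN2 exon 7 is included in transfected HEK293 cells. Compound exposure lasted 30-36 h at 37C, with 4.5 mM final sodium butyrate as control, followed by a ONE-Glo read.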
Rab9 prom act: qHTS Assay for Rab9 Promoter Activators; 2.8% of 320,000 active; Huh7 Rab9 promoter-luciferase reporter, luminescence, 24 h; AID 485297, 2010; Potency, µM (titrated, usually from 9.22 µM), for inactives: top-dose activation, negative = inhibition, actives largely listed as activators; note: % of control where 0% means no effect; nearly all actives have a fitted effect of over 60% in size
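Luminescence read-out: Huh7 cells stably expressing Rab9-luciferase, treated 24 h with compound at 37 °C, then lysed with luciferase reagent for 10 min at ambient before reading.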
NPC1 prom act: qHTS Assay for NPC1 Promoter Activators; Potency, µM (titrated, usually from 9.22 µM), for inactives: at the top dose activation, most hits filed as activators; 2.4% of 320,000 active; Huh7 NPC1 promoter luciferase reporter, 24 h; note: % of control where 0% means no effect; nearly all actives have a fitted effect of over 60% in size
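Huh7 cells stably carrying NPC1 promoter–luciferase, plated in Opti-MEM with 10% FBS for 2 h, were exposed to compound in DMSO for 24 h at 37 °C; luciferase reagent was added for 10 min and luminescence read.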
FLuc modulator: qHTS profiling assay for firefly luciferase inhibitor/activator using purifed enzyme and Km concentrations of substrates (counterscreen for miR-21 project); purified FLuc, Km substrates, luminescence inhibition; Potency, µM (doses to about 57.5 µM), without a hit: at the highest dose activity change, negative = inhibition, most hits filed as inhibitors; 6.9% of 360,000 active;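 note: plate controls were vehicle for no effect and reference inhibitor for full effect; nearly all actives have a fitted effect of over 55% in size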
Target sequence (P08659 whole entry, looked up): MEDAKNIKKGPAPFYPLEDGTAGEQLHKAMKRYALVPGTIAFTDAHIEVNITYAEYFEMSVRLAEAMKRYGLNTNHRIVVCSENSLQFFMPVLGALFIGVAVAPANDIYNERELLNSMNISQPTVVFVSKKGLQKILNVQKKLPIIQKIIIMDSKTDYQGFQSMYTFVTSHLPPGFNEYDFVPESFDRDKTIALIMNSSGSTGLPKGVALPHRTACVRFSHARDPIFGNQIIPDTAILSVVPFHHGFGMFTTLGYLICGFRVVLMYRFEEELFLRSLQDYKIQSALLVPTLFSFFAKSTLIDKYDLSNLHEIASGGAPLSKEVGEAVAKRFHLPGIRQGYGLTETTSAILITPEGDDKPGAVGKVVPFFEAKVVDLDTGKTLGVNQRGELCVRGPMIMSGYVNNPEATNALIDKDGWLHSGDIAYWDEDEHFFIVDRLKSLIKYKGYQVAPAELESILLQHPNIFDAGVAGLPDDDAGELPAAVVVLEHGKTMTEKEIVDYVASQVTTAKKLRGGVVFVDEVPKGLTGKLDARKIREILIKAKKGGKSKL
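Biochemical qHTS of compounds, final roughly 60 µM downward over six points, against 10 nM purified firefly luciferase using Km concentrations of substrates (10 uM D-luciferin, 10 uM ATP) in Tris acetate pH 7.5 buffer; luminescence output.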
The depositor's hits bear a star; ? = inconclusive; . = not tested or not shown; [ ] = dose if it differs, or a comment. Calls come from the whole dose curve; as a rule, active = well fitted curve in the direction sought with a large enough effect; inconclusive = small, poorly fitted or top-dose-only effect, or another doubt; inactive = no such curve, though single readings can be large; an effect the other way counts as inactive or inconclusive. Potency is the fitted concentration of half-maximal effect.

SMILES	KinaseGlo FLuc	SMN2 splice up	Rab9 prom act	NPC1 prom act	FLuc modulator
CCOc1ccc(-c2ccc(SCC(=O)Nc3nnc(CC)s3)nn2)cc1	-0.1%	11.2µM*	?	?	0.601µM*
Cc1c(C(=O)NCCc2ccccc2)oc2ccccc12	.	.	0.708µM*	0.794µM*	2.13µM*
CCOC(=O)c1cc(-c2ccc(C)cc2)n(CCC(=O)Nc2cc(Cl)ccc2C)c1C	.	-7.6%	.	.	-1.7%
CCOc1ccc(CCNC(=O)c2ccc3c(c2)c(C)c(C)n3C)cc1	.	.	.	.	-13.1%
CCc1cccc(C)c1Nc1c(-c2ccc(SC)cc2)nc2sccn12	.	19.0%	.	.	-14.2%
CCc1ccccc1O	.	-6.6%	.	.	.
Cc1ccc(C2C(C#N)=C(N)Oc3c2sc2ccccc32)o1 (configuration not stated)	-2.0%	5.3%	0.7%	0.4%	13.5µM*
Cc1ccc(-c2ccc(CCC(=O)O)n2-c2cccc(C)c2C)cc1	.	-4.5%	.	.	?
CCOc1ccc(-c2cn3nc(CC(C)C)sc3n2)cc1	.	16.9%	.	.	2.69µM*
NS(=O)(=O)c1ccc(NC(=O)CSC2CCCCC2)cc1	1.7%	-11.0%	?	6.8%	-12.4%
O=C1c2ccccc2C(=O)C1c1ccnc2ccccc12	-24.2%	0.398µM*	0.631µM*	3.55µM*	0.151µM*
O=C(CSCc1ccco1)c1ccc(Cl)s1	6.8%	8.6%	?	2.82µM*	6.75µM*
CCCC1Oc2ccccc2C(=O)N(CC(=O)c2ccc3c(c2)OCCO3)C1=O (configuration not stated)	.	.	?	30.2%	6.01µM*
c1ccc(N2CCN(c3nc4cc5c(cc4s3)OCCO5)CC2)cc1	2.2%	10µM*	?	?	?
COc1cc(-c2cc3nc(C)c(C)c(=O)n3[nH]2)cc(OC)c1OC	-8.4%	-4.4%	-5.6%	0.1%	-5.0%
Cc1ccc(/C=C/C(=O)NCc2cccs2)cc1	-0.2%	11.2µM*	6.2%	25.4%	10.7µM*
CCCCN(C)C(=O)c1cc2cc3ccc(OC)cc3nc2s1	?	6.31µM*	0.447µM*	0.501µM*	0.757µM*
CC1CCN(S(=O)(=O)c2cc(C(=O)NCc3ccc(N(C)C)cc3)n(C)c2)CC1	.	.	.	.	-14.1%
CC1=CC2=NC(=O)/C(=C\c3cc(C)n(-c4ccccc4)c3C)C(=N)N2O1	-1.9%	2.3%[1.84 µM]	0.2%	1.0%	5.36µM*
COc1ccc(C2C(=O)N(C3CCCCC3)CC(=O)N2CCC2=CCCCC2)cc1 (configuration not stated)	.	.	.	.	-2.3%
CCCOc1ccc(C(=O)N2CC3(CC(c4cccc(NC(=O)[C@@H]5CCC(=O)N5)c4)=NO3)C[C@H]2C(=O)NC2(C(N)=O)CC2)cc1 (some centres not stated)	5.5%	-4.5%	-5.1%	1.0%	4.7%
COc1ccccc1-c1noc(-c2ccco2)n1	-17.6%	12.6µM*	3.16µM*	3.55µM*	10.7µM*
Cc1cc(-c2ccccc2)nc2cc(C(=O)NCCCn3ccnc3)nn12	1.5%	3.3%	-3.5%	-1.5%	6.3%
COc1ccc(OCC(=O)Nc2ccccc2Cl)cc1	1.4%	.	2.6%	2.0%	2.6%
O=C(CSc1nnc(SCc2ccccc2Cl)s1)N/N=C/c1ccc(C(=O)O)cc1	.	.	3.5%	1.4%	3.38µM*
SMILES	KinaseGlo FLuc	SMN2 splice up	Rab9 prom act	NPC1 prom act	FLuc modulator
COc1cc(O)c2c(=O)c3c(OC)c(O)ccc3oc2c1	-1.3%	.	8.4%	2.0%	19µM*
CCC(=O)Nc1cccc(C(=O)/C=C/c2ccc(F)cc2)c1	1.3%	-62.1%	-13.6%	-3.9%	15.1µM*
COc1ccc(/C=N/NC(=O)c2cccc(NC(C)=O)c2)c(OC)c1	-3.2%	-5.7%	3.2%	1.2%	-17.1%
CCCOc1ccccc1/C=C(\C#N)C(=O)Nc1cccc(C)n1	.	.	-1.0%	-3.1%	10.7µM*
Clc1ccc2c(c1)[C@H]1OCC[C@H]1[C@@H](c1ccco1)N2	-13.9%	22.4µM*	?	?	4.78µM*
CC(=O)N1c2ccccc2C(C)(c2ccc(C)cc2)CC1(C)C (configuration not stated)	.	-17.1%	.	.	1.4%
Clc1ccc(Nc2nc(-c3cccnc3)cs2)cc1	-1.1%	22.5%	5.9%	-0.5%	10.7µM*
COc1ccc(CNC(=O)Nc2cccc(C)c2)cc1	-3.7%	20.0%	3.98µM*	3.16µM*	?
CN(C)/N=C/c1ccc(N2CCOCC2)cc1	-19.3%	?	2.51µM*	?	16.9µM*
CCCCn1c(=N)c(S(=O)(=O)c2ccc(Cl)cc2)cc2c(=O)n3cccc(C)c3nc21	.	-10.5%	.	.	-2.6%
Brc1ccc(-c2csc(-c3c[nH]c4ccccc34)n2)cc1	-3.5%	?	9.3%	?	21.3µM*
CCCCn1c(N)c(N(CC(C)C)C(=O)CCS(=O)(=O)c2ccc(C)cc2)c(=O)[nH]c1=O	.	.	-0.3%	-0.8%	15.2%
O=c1c2c3c(sc2nc2n1CCCS2)CCCC3	-5.7%	6.9%	?	?	19µM*
Cc1ccc(S(=O)(=O)N/N=C/c2ccccc2O)cc1[N+](=O)[O-]	5.4%	-24.9%	-1.2%	-0.9%	15.1µM*
COc1ccc(-n2cnc3cc(NC(=O)c4ccco4)ccc32)cc1	-2.8%	-15.9%	1.7%	4.1%	13.5µM*
Cc1cc(C)n(-c2nnc3c4ccccc4n(C)c3n2)n1	.	.	2.51µM*	1.41µM*	4.78µM*
CCNC(=S)Nc1ccc(-c2nc3ccccc3[nH]2)cc1	.	.	1.12µM*	3.16µM*	10.7µM*
O=C(Nc1nnc(S(=O)(=O)N2CCCc3ccccc32)s1)c1ccc(Cl)cc1	.	.	.	.	1.9%
NS(=O)(=O)c1ccc(CCNC(=O)c2cc(-c3ccco3)nc3ccccc23)cc1	.	.	0.7%	-2.5%	?
Cc1cccc(C(=O)Nc2ccc(C)c(OC(=O)c3cccc(C)c3)c2)c1	-3.9%	-10.6%	11.7%	0.8%	-14.0%
O=[N+]([O-])c1ccc(/C=N/n2c(C3CCCCC3)n[nH]c2=S)cc1	-10.5%	25.9%	-1.3%	0.6%	1.9%
O=[N+]([O-])c1ccc(C2=NCCO2)cc1	.	.	-9.5%	-0.4%	0.4%
COc1ccc(-n2nc(C(=O)NCC(=O)N3CC(C)CC(C)C3)c3ccccc3c2=O)cc1OC (configuration not stated)	.	.	-0.3%	-0.4%	?
COc1cc(-c2noc(-c3ccco3)n2)cc(OC)c1OC	12.1%	-8.9%	25.4%	17.3%	-11.9%
CN1CCN(c2ccc(NC(=O)c3ccc(-c4cccc([N+](=O)[O-])c4)o3)cc2)CC1	5.0%	-4.5%	8.2%	11.7%	15.1µM*
CCOC(=O)c1c(NC(=O)c2cc(-c3cccc(Cl)c3)on2)sc(C(C)=O)c1C	.	-2.2%	.	.	-6.0%
Cc1ccccc1NC(=O)n1ncc2cc(Cl)ccc21	.	.	14.2%	9.8%	21.3µM*
COc1cc(C)ccc1OCCOc1c(Cl)cc(Cl)cc1Cl	.	.	7.9%	-1.5%	?
